Compounds with a hit are over-represented: about 1.2% of the library has one in this group of screens.
GSH bead fluor – GSH bead compound fluorescence profile; GSH beads flow cytometry, compound fluorescence 488/530 nm; hits give high values; fluorescence (KMESF) at 10 µM; 190,000 compounds, 0.25% hits; in the data active = fluorescence above about 89;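 note: glutathione beads carrying GST-tagged Bcl family fusion proteins plus one bare bead set; values are compound well signal with DMSO vehicle wells as background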
RGS8-Gao reg – regulators of human RGS8-Galphao interaction; P09471; multiplexed bead flow cytometry, RGS8-Galphao binding; actives lie on both sides; response (percent of control binding), % at 10 µM; 220,000 compounds, 0.34% hits; AID 1423; in the data active = response below about 60% or above about 140%; inactive = in between;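 note: Galphao activated as the GDP aluminium fluoride complex binding bead-coupled RGS8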
Target sequence (P09471 whole entry, looked up): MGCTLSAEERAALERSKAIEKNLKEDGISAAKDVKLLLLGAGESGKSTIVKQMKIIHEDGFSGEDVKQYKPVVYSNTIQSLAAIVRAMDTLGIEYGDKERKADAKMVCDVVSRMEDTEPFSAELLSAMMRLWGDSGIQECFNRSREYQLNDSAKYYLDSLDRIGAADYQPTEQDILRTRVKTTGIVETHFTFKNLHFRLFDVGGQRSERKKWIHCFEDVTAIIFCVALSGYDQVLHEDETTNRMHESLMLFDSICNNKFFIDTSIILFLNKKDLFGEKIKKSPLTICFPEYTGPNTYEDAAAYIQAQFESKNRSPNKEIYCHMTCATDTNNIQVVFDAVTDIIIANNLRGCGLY
RGS7-Gao reg – modulates binding of RGS7 to human Galphao; P09471; 220,000 compounds, 0.35% hits; Multiplexed bead flow cytometry; actives lie on both sides; binding response (% of control), % at 10 µM; in the data active = binding response below about 49% or above about 150%; inconclusive = no clear call, values can overlap the other calls; inactive = in between;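 note: fluorescent Galphao held in activated GDP-AlF4 state binding bead-coupled RGS7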
RGS16-Gao HTS – modulates binding between human RGS16 and Galphao; bead-based flow cytometry RGS16-Galphao binding, fluorescence; actives lie on both sides; binding response (% of control), % at 10 µM; O15492+P09471; 220,000 compounds, 0.38% hits;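 note: Galphao activated by GDP with aluminum fluoride before binding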
RGS4-Gao reg – modulates binding of RGS4 to human Galphao; P09471; Multiplexed bead flow cytometry; actives lie on both sides; binding response (% of control), % at 10 µM; 220,000 compounds, 0.33% hits; in the data active = binding response below about 49% or above about 150%; inactive = in between;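 note: fluorescent Galphao activated with aluminum fluoride binding bead-coupled RGS4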
Avidin bead fluor – avidin bead compound fluorescence profile. Avidin beads, compound fluorescence 488/530 nm, flow cytometry; hits give high values. fluorescence (KMESF) at 10 µM. 220,000 compounds, 0.38% hits. AID 1775; in the data active = fluorescence above about 47
RGS-Gao – RGS4-Galphao interaction regulator (human) | shares compounds with RGS16-Gao HTS | multiplexed bead flow cytometry, RGS–Galpha-o binding | RGS4–Galpha-o binding response, % at 10 µM | 1,600 compounds, 99% hits | AID 1504;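 note: fluorescently labeled Galpha-o bound to GDP with aluminium fluoride binding biotinylated RGS beads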
Biotin-avidin – counter-screen: compounds disrupting biotin binding to avidin beads; shares compounds with RGS16-Gao HTS; streptavidin beads, fluorescein-biotin binding, flow cytometry; inhibition, % at 10 µM; 1,700 tested, under 10 active;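 active = inhibition above 50%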;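 note: median green fluorescence of gated singlet beads compared with DMSO control wells; 0% = DMSO wells and 100% = complete loss of bead fluorescence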
RGS8-Gao single – RGS8-Galphao interaction regulation, single point confirmation; binding response (% of control), % at 10 µM; bead-based flow cytometry RGS8-Galphao binding, fluorescence; actives lie on both sides; shares compounds with RGS16-Gao HTS; 1,700 compounds, 3% hits; in the data active = binding response below about 72% or above about 130%; inactive = in between;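 note: Galphao activated as GDP AlF4 complex before binding bead RGS8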
RGS7-Gao single – confirmation of regulators of human RGS7-Galphao interaction; shares compounds with RGS16-Gao HTS; bead-based flow cytometry RGS7-Galphao binding; actives lie on both sides; response (percent of control binding), % at 10 µM; 1,700 compounds, 7.8% hits; in the data active = response below about 75% or above about 130%; inactive = in between;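 note: fluorescent Galphao activated with GDP and aluminum fluoride binding bead-coupled RGS7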
RGS16-Gao conf – RGS16-Galphao interaction regulation, single point confirmation; shares compounds with RGS16-Gao HTS; bead-based flow cytometry, RGS16-Galphao binding; actives lie on both sides; response (% of control binding), % at 10 µM; 1,700 compounds, 4% hits; in the data active = response below about 74% or above about 130%; inactive = in between;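 note: Galphao activated as the GDP aluminium fluoride complex binding bead-coupled RGS16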
RGS4-Gao confirm – RGS4-Galphao interaction regulation, single point confirmation; binding response (% of control), % at 10 µM; AID 1840; RGS4-Galphao binding, multiplexed bead flow cytometry; actives lie on both sides; shares compounds with RGS16-Gao HTS; 1,700 compounds, 4% hits; in the data active = binding response below about 74% or above about 130%; inactive = in between
RGS19-Gao single – RGS19-Galphao interaction regulation, single point confirmation. 1,700 compounds, 5% hits. shares compounds with RGS16-Gao HTS. response (percent of control binding), % at 10 µM. AID 1841. bead-based flow cytometry RGS19-Galphao binding; actives lie on both sides; in the data active = response below about 50% or above about 160%; inactive = in between;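 note: 100% = no compound control and 0% = blank background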
Target sequence (P09471 whole entry, looked up): as above
Target sequence (P49795 whole entry, looked up): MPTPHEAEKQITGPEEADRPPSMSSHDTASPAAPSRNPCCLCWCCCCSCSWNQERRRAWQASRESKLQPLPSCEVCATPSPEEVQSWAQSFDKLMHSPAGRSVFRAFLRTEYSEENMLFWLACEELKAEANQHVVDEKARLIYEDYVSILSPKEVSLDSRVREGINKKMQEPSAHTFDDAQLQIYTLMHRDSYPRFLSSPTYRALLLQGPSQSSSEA
An asterisk follows results filed as active; ? = inconclusive; . = no result shown; [ ] = dose if it differs, or a comment. Unless noted, the rule behind the calls is not given here.

SMILES	GSH bead fluor	RGS8-Gao reg	RGS7-Gao reg	RGS16-Gao HTS	RGS4-Gao reg	Avidin bead fluor	RGS-Gao	Biotin-avidin	RGS8-Gao single	RGS7-Gao single	RGS16-Gao conf	RGS4-Gao confirm	RGS19-Gao single
CCc1ccc2c(c1)c(N=NC1=NC(=O)CS1)c(O)n2C	10	104	106	101	107	22	.	.	.	.	.	.	.
CC(/C=N/n1c(-c2ccc(C)cc2)n[nH]c1=S)=C\c1ccco1	17	99	105	105	96	11	.	.	.	.	.	.	.
CCOC(=O)c1c(NC(=O)CSc2nc3ccccc3o2)sc(C(C)=O)c1C	11	7.6*	2.6*	-3.6*	1.8*	-3	.	-1	104	105	107	104	124
O=C1CS/C(=N/N=C/c2c[nH]c3ccccc23)N1	.	115	?	176*[activator]	155*[activator]	8	.	0	94	89	91	93	73
CCCCCn1c(CN(C)Cc2ccccc2)nc2c1c(=O)n(C)c(=O)n2C	11	129	110	238*[activator]	110	7	110*	-3	100	100	99	100	103
COCC(=O)Nc1ccc(OC)c(Cl)c1	19	52*	53	98	98	3	98*	-1	101	98	100	101	97
O=C(c1cc([N+](=O)[O-])ccc1N1CCOCC1)N1CCOCC1	9	89	98	70	96	1	.	.	.	.	.	.	.
CCCCn1c(/N=C/c2ccc3c(c2)OCO3)nc2ccccc21	41	.	.	.	.	.	.	1	101	100	99	99	100
Nc1ccc2oc(-c3ccccc3Cl)cc(=O)c2c1O	18	107	167*[activator]	110	184*[activator]	89*	.	0	102	111	104	107	95
Cc1cc(NC(=O)CCOc2ccc(F)cc2)no1	.	98	?	100	98	7	.	.	.	.	.	.	.
Cc1cccnc1CN1CCN(Cc2nc(C(c3ccccc3)c3ccccc3)no2)CC1	15	98	99	98	97	1	.	.	.	.	.	.	.
O=S(=O)(CCc1ccccc1)N1CCOCC1	9	69	68	-85	48*	8	.	-1	97	81	91	84	88
CCOC(=O)N1CN(C(=O)OCC)CN(C(=O)OCC)C1	.	5.2*	?	-22*	-38*	-2	.	-1	89	74*	82	83	69
CCOC(=O)c1sc(-c2ccccn2)nc1C	10	105	103	107	103	20	.	.	.	.	.	.	.
COc1ccc(C(=O)c2cc([N+](=O)[O-])ccc2N2CCOCC2)cc1	10	87	93	69	89	1	.	.	.	.	.	.	.
Cc1c(N2CCCC2)cc2c(c1NC(=O)c1ccccc1Cl)C(C)(C)CC2(C)C	.	130	?	155	156*[activator]	7	.	-1	98	80	95	95	74
CCc1cccc(CC)c1NC(=S)NCc1nc2ccccc2[nH]1	11	105	113	103	104	14	.	.	.	.	.	.	.
O=C(CSc1nnc(SCc2ccccc2)s1)N/N=C/c1c(Cl)cccc1Cl	13	105	105	106	106	5	.	.	.	.	.	.	.
CCCCOc1ccc2c(c1)/C(=C(\C(Cl)=C(Cl)Cl)[N+](=O)[O-])N2	13	96	97	95	99	12	.	.	.	.	.	.	.
CCN(CC)C(=O)CSc1nc(O)cc(=O)n1C	15	103	103	99	102	11	.	.	.	.	.	.	.
COc1ccc(NC(=O)CSc2ccccn2)cc1OC	29	101	99	102	100	15	.	.	.	.	.	.	.
CC1(C)CCC(C)(C)NC(=S)N1	17	80	98	15*	99	9	99*	-1	86	71*	84	82	84
CCCCc1cc(=O)oc2cc(C)c(CN3CCCC3)c(O)c12	29	129	160*[activator]	175*[activator]	139	15	139*	1	93	90	92	92	61
CCCCC(CC)C(=O)Nc1ccc(C)c(O)c1 (stereo unspecified)	17	101	100	105	101	13	.	.	.	.	.	.	.
O=C(COC(=O)c1ccncc1)NCc1ccccc1	27	100	99	101	99	16	.	.	.	.	.	.	.
SMILES	GSH bead fluor	RGS8-Gao reg	RGS7-Gao reg	RGS16-Gao HTS	RGS4-Gao reg	Avidin bead fluor	RGS-Gao	Biotin-avidin	RGS8-Gao single	RGS7-Gao single	RGS16-Gao conf	RGS4-Gao confirm	RGS19-Gao single
COc1ccc(-n2c(C)cc(-c3csc(N)n3)c2C)cc1	8	13*	-0.7*	0.5*	13*	-5	.	-2	98	100	99	100	107
COc1ccc(C(c2nnnn2C2CCCC2)N2CCC(C)CC2)c(OC)c1 (stereo unspecified)	32	.	174*[activator]	.	188*[activator]	.	.	1	102	103	102	103	113
O=C(NCCCN1CCOCC1)c1sc2cc([N+](=O)[O-])ccc2c1Cl	17	75	?	25*	100	6	100*	0	65*	95	13*	79	30*
CSCCC(NC(=O)C1CCCCC1)c1nc2ccccc2[nH]1 (stereo unspecified)	.	.	.	.	147	.	.	-1	101	104	102	105	149
CC(C)OC(=O)C1C(=O)CC(C)(O)C(C(=O)OC(C)C)C1c1ccccc1 (stereo unspecified)	15	5.7*	1.8*	-3.2*	2.3*	-1	.	-2	101	101	102	101	103
CC1CCN(C(=O)c2ccc(N3C(=O)C4CCC(C)CC4C3=O)cc2)CC1 (stereo unspecified)	.	67	?	45	32*	1	.	0	101	106	102	102	96
CC(=O)c1cn(-c2ccc(Cl)cc2)c(=O)n(Cc2ccc(Br)cc2)c1=O	14	99	?	101	100	11	.	.	.	.	.	.	.
CCCOC(=O)c1c(NC(=O)C2CCCO2)sc(C(=O)OC)c1C (stereo unspecified)	12	88	114	55	102	0	.	.	.	.	.	.	.

Assay outcomes: PubChem BioAssay, NMMLSC
